TbPYK inhibitor – inhibitors of Trypanosoma brucei pyruvate kinase | Q57TT1 | TbPYK enzyme, Kinase-Glo Plus ATP luminescence, 45 min | Potency, µM (titrated, usually from 76.8 µM), without a hit: at the top dose activity, negative = inhibition, usual class: inhibitors | 410,000 compounds, 0.12% hits; note: potency is the fitted concentration of half-maximal effect; nearly all actives have a fitted effect of over 50% in size
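Quantitative HTS: titrated library compounds versus trypanosomal pyruvate kinase in TEA buffer (pH 7.2) containing KCl, MgCl2, BSA and Tween-20. Reactions were initiated with ADP, 130 uM final. Kinase-Glo Plus luminescence was read after 45 min at RT.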
RE007 growth inh – less growth of the S. pombe RE007 Vpr strain. S. pombe RE007 Vpr strain, BacTiter-Glo ATP luminescence, 24 h. Potency, µM (highest dose often 92.2 µM), without a hit: at the highest dose activity change, negative = less growth, actives largely listed as inhibitors. 360,000 compounds, 0.21% hits. AID 651644; active = well fitted falling curve with a large enough effect; inconclusive = small, poorly fitted or top-dose-only effect; inactive = no such curve, though single readings can be large or run the other way; note: potency is the fitted concentration of half-maximal effect; nearly all actives have a fitted effect of over 50% in size
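Fission yeast RE007 carrying one integrated HIV-1 vpr copy, seeded at OD 0.01 in PMG+AL medium with 23 nL pinned compound. Grown 24 h at 30 degrees; viability read by BacTiter-Glo luminescence after 5 min.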
Sm TGR inh – S. mansoni TGR enzyme inhibition | Q962Y6 | purified TGR, DTNB reduction, TNB absorbance 405 nm | Potency, µM (series often up to 114 µM), for the others: top-dose activity change, negative = inhibition, actives largely listed as inhibitors | 360,000 compounds, 3% hits | AID 485364; note: potency is the fitted concentration of half-maximal effect; nearly all actives have a fitted effect of over 60% in size
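Kinetic colorimetric format: TGR-catalysed, NADPH-driven DTNB reduction monitored via TNB absorbance. Enzyme dispensed at 20 nM; compound exposure 15 min at room temperature before reaction start.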
FBPA Giardia inh – Giardia lamblia aldolase inhibition. A8B2U2. purified Giardia FBPA. Potency, µM (top dose mostly 59.6 µM), inactives show top-dose activity, negative = inhibition, hits mostly inhibitors. 290,000 compounds, 0.71% hits; note: potency is the fitted concentration of half-maximal effect; nearly all actives have a fitted effect of over 55% in size
Target sequence (A8B2U2 whole entry, looked up): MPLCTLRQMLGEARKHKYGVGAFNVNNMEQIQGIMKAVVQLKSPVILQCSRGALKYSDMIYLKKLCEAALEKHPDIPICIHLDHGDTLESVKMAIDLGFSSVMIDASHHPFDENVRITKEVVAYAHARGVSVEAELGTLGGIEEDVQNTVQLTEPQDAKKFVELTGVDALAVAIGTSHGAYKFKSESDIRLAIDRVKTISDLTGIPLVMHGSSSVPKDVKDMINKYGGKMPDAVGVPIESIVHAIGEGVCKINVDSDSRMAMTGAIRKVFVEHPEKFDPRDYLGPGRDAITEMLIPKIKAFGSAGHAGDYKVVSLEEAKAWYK
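40 nM FBPA preincubated 10 min at RT with compound (up to 57.5 uM final), then substrate plus GAPDH/TPI/NAD/arsenate coupling and diaphorase/resazurin added. Fluorescence read after 20 min at RT, 525/598 nm.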
FMDV inh – antivirals against foot and mouth disease virus. Potency, µM (top dose mostly 57.9 µM), for the others: top-dose activity change, negative = inhibition, hits mostly inhibitors. 410,000 compounds, 1.2% hits. FMDV antiviral cell-based qHTS; calls by dose curve; tested in HEK293T cells; note: read-out not given here; potency is the fitted concentration of half-maximal effect; nearly all actives have a fitted effect of over 45% in size
HCMV inh – blocks human cytomegalovirus replication; activity change, negative = inhibition, % at 57.5 µM; 410,000 compounds, 4.5% hits; HFF cells, HCMV-luciferase reporter, 72 h; active compounds read low; in the data active = activity change below about -60%; inconclusive = no clear call, values can overlap the other calls; inactive = above about -39%
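Two-dose cell screen: HFF monolayers treated with compounds and infected with luciferase-expressing HCMV at 1 PFU/cell, 72 h at 37C, then lysed for luciferase measurement.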
An asterisk follows results filed as active; ? = inconclusive; nt = not tested or not shown; ! = a repeat was not active; [ ] = remark or other dose. Only some compounds are listed: those with a hit (about 7.7% of all), similar ones and a draw of the others. Unless noted, calls come from the whole dose curve; as a rule, active = well fitted curve in the direction sought with a large enough effect; inconclusive = small, poorly fitted or top-dose-only effect, or another doubt; inactive = no such curve, though single readings can be large; an effect the other way counts as inactive or inconclusive. % is set by controls: 0 for no effect and ±100 for the full control effect.

SMILES | TbPYK inhibitor | RE007 growth inh | Sm TGR inh | FBPA Giardia inh | FMDV inh | HCMV inh
CCN(Cc1ccccc1)C(=O)CN(c1ccc(OC)cc1)S(=O)(=O)c1c(C)nn(C)c1C | -5% | nt | -1% | nt | 3% | -12
Cc1ccc(-c2cc(C(=O)N3CCC(C)CC3)c3ccccc3n2)cc1 | -11% | 4% | 4% | nt | 27% | -71*
Cn1c(=O)c2c(nc(-c3ccc(N(CCCl)CCCl)cc3)n2C)n(C)c1=O | -3% | 4% | nt | nt | 32µM* | -30
Nc1c(-c2ccccc2)cnn1-c1cccc([N+](=O)[O-])c1 | -5% | ? | -22% | -2% | 16% | -35
Cc1ccc2c(c1)c1ncnc(N3CCN(c4ccccc4)CC3)c1n2C | -9% | -19% | 0% | -1% | 20µM* | 87
FC(F)(F)c1ccccc1NC1=NCCCS1 | -7% | 6% | -3% | 3% | -11% | -63*
CC1(C)Cc2ccccc2C2=C(C(=O)N3CCCCCC3)C(=O)C(=O)N21 | 1% | 6% | -2% | ? | 1% | -9
CCOC(=O)C1CSCCS(=O)(=O)N1Cc1cccc(F)c1 (stereo unspecified) | nt | nt | nt | nt | nt | -8
O=C1NC(c2cccs2)Nc2sc3c(c21)CCCC3 (stereo unspecified) | ? | -3% | 28µM* | ? | 18% | 54
CN(C)CCCN(C(=O)c1ccc(Br)s1)c1nc2cc3c(cc2s1)OCO3 | 0% | 1% | 7% | -3% | -23% | -103*
COc1ccccc1Nc1c2c(nc3ccc(NC(=O)c4cccc(F)c4)cc13)CCCC2 | 5% | nt | 1% | nt | 32µM* | -107*
CCCOc1ccc(NC(=O)CC2C(=O)N(c3ccccc3)C(=O)N2Cc2ccc(F)cc2)cc1 (stereo unspecified) | 4% | nt | -11% | nt | -6% | 27
Cc1ccccc1OCCn1c(-c2ccc(Cl)cc2)nc2ccccc2c1=O | -6% | nt | -1% | nt | -6% | 31
Cc1ccc2[nH]c(=O)c3cc(C(=O)NCCC(C)C)sc3c2c1 | -7% | 13% | 9% | 2% | -27% | -19
O=C(N/N=C/c1ccco1)c1cccc(N2CCCC2=O)c1 | -2% | -1% | -20% | -5% | 44% | 59
CCCC(=O)N1CCN(c2ccc(NC(=S)NC(=O)c3cccc(C)c3)cc2)CC1 | -3% | 9% | ? | 3% | 16µM* | ?
CCN(CC)c1ccc(NC(=O)C2CCN(S(=O)(=O)c3c(C)noc3/C=C/c3ccccc3F)CC2)c(C)c1 | 3% | nt | -5% | nt | 2% | -5
CCc1ccccc1NC(=O)CN1C(=O)COc2ccc(S(=O)(=O)Nc3ccccc3)cc21 | 1% | nt | -3% | nt | 41% | 13
CCOc1ccc(-c2nnc(SCC(=O)NCc3ccccc3)o2)cc1 | -10% | nt | -3% | nt | -12% | 12
CCc1ccc(Nc2n[n+](-c3ccccc3)c(-c3c(Cl)cccc3Cl)s2)cc1 | -2% | -17% | -1% | ? | 28µM* | -98*
CCCN(CCC)CCCNC(=O)Cn1ncn2c(cc3sc(CC)cc32)c1=O | 0% | nt | 5% | nt | 0% | -31
COc1cccc(NC(=O)C2(C)CCN2C(=O)Cc2ccc(-c3ccccc3)cc2)c1 (stereo unspecified) | -1% | 3%[18.4 µM] | nt | nt | -21% | -25
CN(Cc1ccccc1)C(=O)Nc1ccc2c(c1)N(C)C(=O)c1ccccc1S2 | 4% | nt | 7% | nt | 0% | -33
COC(=O)c1cc(C(=O)OC)cc(N2C(=O)CC(NNC(=O)c3ccccc3Cl)C2=O)c1 (stereo unspecified) | 3% | 3% | -1% | 5% | -5% | -8
Cc1ccc(CNC(=O)c2nnc(CS(=O)(=O)c3ccccc3)o2)cc1 | 0% | 6% | 7% | 10% | -2% | 25
SMILES | TbPYK inhibitor | RE007 growth inh | Sm TGR inh | FBPA Giardia inh | FMDV inh | HCMV inh
C=CCNC(=O)c1ccc(C2SCC(=O)N2Cc2ccco2)cc1 (stereo unspecified) | -13% | -8% | 28µM* | 3% | -3% | 63
O=C(CCl)N1c2ccccc2SCC1c1ccccc1 (stereo unspecified) | -15% | 8% | 2.8µM* | -4% | 28µM* | -98*
CCN1CCN(CCNC(=O)c2ccc3nc(-c4cccc(C)c4)c(-c4cccc(C)c4)nc3c2)CC1 | 4% | 6% | -12% | nt | -19% | -109*
COc1ccc2c3c(n(C)c2c1)[C@@H](CO)N(S(C)(=O)=O)CC31CCN(C(=O)C2CCCC2)CC1 | nt | nt | nt | nt | nt | 6
OC(c1ccc2c(c1)CN(Cc1cccn1-c1cccnc1)CCO2)C1CCCCC1 (stereo unspecified) | nt | nt | nt | nt | 2% | nt
O=C1C(=O)N2C(=C1C(=O)N1CCCCCC1)c1ccccc1CC21CCCC1 | -6% | 3% | 6% | 4% | -2% | -66*
CC1=C(C(=O)Nc2ccccc2)C(c2ccc(Cl)cc2)n2c(s/c(=C/c3cccc(OCC(=O)O)c3)c2=O)=N1 (stereo unspecified) | -7% | -21% | nt | 1% | 16% | -68*
N#Cc1cccc(NC(=O)COC(=O)Cn2nc(-c3ccccc3)oc2=O)c1 | 2% | 0% | 4% | nt | -11% | -65*
COc1ccc2c(c1)C(n1ccc3ccccc31)C(=O)N2Cc1ccc(C(F)(F)F)cc1 (stereo unspecified) | nt | nt | nt | nt | nt | 27
C=CCNC(=O)c1ccc(-c2cccc([N+](=O)[O-])c2)o1 | -2% | -14% | ? | -8% | 49% | -8
COc1ccc(Cc2[nH]n3c(=O)cc(C(C)C)nc3c2-c2ccccc2)cc1 | 4% | -21% | nt | 1% | ? | -73*
Cc1ccc(/C=C/C(=O)Nc2ccncc2)o1 | -15% | -15% | 8.9µM* | -8% | 0% | -10
CSC1=NC(C)(C)C=C(/C=C/c2ccc(Cl)cc2Cl)N1 | -6% | -13% | 20µM* | -23% | ? | -87*
COc1cccc2sc(Nc3nnc(-c4ccccc4Cl)o3)nc12 | 2% | -17% | -6% | ? | 11% | -60*
CCOC(=O)c1ccc(NC(=O)c2ccc3c(c2)C(=O)N(Cc2cccnc2)C3=O)cc1 | 4% | 8% | 4% | nt | 18µM* | 11
CC(=O)c1ccc(N2CCN(c3ncnc4c3nc3n4CCCC3)CC2)cc1 | -4% | nt | 3% | nt | 18µM* | -86*
O=C(CSc1nc2ccccc2c(=O)n1-c1ccc(F)cc1)NCc1ccco1 | -17% | -13% | -31% | 7% | -22% | -5
COc1ccc2oc(-c3ccc(C)c(NC(=O)c4ccc(-c5ccccc5[N+](=O)[O-])o4)c3)nc2c1 | 1% | nt | -3% | nt | 5% | 58
